According to PubChem BioAssay AID435003 (Sanford-Burnham Center for Chemical Genomics, 2010):
About 1,700 (0.52%) of roughly 330,000 compounds were called active. Rule as the data show it: active = inhibition above about 50%; inactive = the rest. Many of the other results were omitted from the sample, so actives are more common in it than they were.

Assay: inhibitors of induced NF-kB luciferase reporter, primary screen, TCR NF-kB activation inhibitor project, cell-based, luminescence, uHTS (AID 435003)
Conditions: Jurkat, PMA/ionomycin-induced NF-kB luciferase reporter, at 4 µM, active compounds read high

inhibition, inactive:
CCOc1ccc(NC(=O)CCS(=O)(=O)c2ccc3c(c2)CCCN3C(=O)CC)cc1 -12%, O=[N+]([O-])c1ccc(N2CCNCC2)cc1NCc1cccnc1 1.76%, COc1cccc(Oc2ccc(N)cc2)c1 0.758%, c1ccc(-n2cccc2)c(N2CCCCC2)c1 6.35%, C#CCSc1nnc(-c2sc3ccccc3c2Cl)o1 -65.2%, CCOc1ccc(N/C=C/C(=O)c2ccccc2)cc1 -132%, O=C(COC(=O)c1ccc([N+](=O)[O-])cc1Cl)NC(=O)c1ccccc1 3.88%, Nc1cccnc1Sc1ccccc1 3.25%, O=C(COCc1cc(-c2ccc3c(c2)OCO3)on1)N1CCN(c2cccc(Cl)c2)CC1 3.84%, CC(C)Oc1ccc(C(=O)NC(C)(C)CO)cc1 -5.78%, COc1cc(NS(=O)(=O)c2ccc(NC(=O)c3ccc([N+](=O)[O-])cc3)cc2)ncn1 14.9%, O=C(COC(=O)c1ccc(F)c(S(=O)(=O)N2CCOCC2)c1)NCc1ccc2c(c1)OCO2 -6.67%, COc1ccccc1C(=O)Nc1ccc(OCc2nnc3c4ccccc4c(C)nn23)cc1 15.2%, CC(C)c1ccc(-c2noc(C3CCCN(S(C)(=O)=O)C3)n2)cc1 (configuration not stated) -30.6%, O=C(NC(C(=O)NCCN1CCOCC1)C12CC3CC(CC(C3)C1)C2)C1CCCCC1 (configuration not stated) -4.81%, CC(C)n1cnc2c(Nc3cccc(Cl)c3)nc(N(CCO)CCCO)nc21 -12%, Cc1ccc(C(=O)OCC(=O)Nc2ccc(Cl)cn2)cc1S(=O)(=O)N1CCOCC1 3.39%, O=C(N/N=C/c1cccc(O)c1)c1cc2c(ccc3ccccc32)o1 7.99%, O=C(COC(=O)c1ccccc1O)NCc1ccco1 -0.428%, Cc1cccc(OCC(=O)NC2CC(C)(C)NC(C)(C)C2)c1 23.8%, Nc1c(C(=O)Nc2ccc3c(c2)OCCO3)nnn1Cc1ccccc1 -98.1%, Cc1c(Nc2nc3ccccc3nc2NS(=O)(=O)c2cccs2)c(=O)n(-c2ccccc2)n1C -0.383%, CC1(C(=O)O)CCC(C(=O)Nc2ccc(Cl)c(Cl)c2)C1(C)C (configuration not stated) -8.65%, CCOc1ccccc1N1CCN(C(=O)COc2ccc3c(C)cc(=O)oc3c2)CC1 26.6%, CCN1C(=O)/C(=C2\SC(N3CCCCC3)=NC2=O)c2ccccc21 -33.7%, CCOc1ccc(C(=O)Nc2ccc(CN3CCOCC3)cc2)cc1Cl -22.2%, Cc1ccc(C)c(OCC(=O)NNC(=O)C2CCC2)c1 0.404%, COC(=O)c1ccc(C2CC(=O)Nc3cc(OC)c(OC)cc32)cc1 (configuration not stated) 8.26%, COc1ccc(CNS(=O)(=O)c2ccc(-c3cnc(C4CC4)o3)cc2)cc1 18.4%, Cc1ccc(-n2c(SCC(=O)NCc3ccc4c(c3)OCO4)nnc2-c2cccnc2)c(C)c1 -1.23%, CCOc1ccc(C2C(C(=O)NC)=C(C)Nc3nc4ccccc4n32)cc1OC (configuration not stated) 6.25%, C/C=C(\C)C(=O)N1CC2(CC(c3cccc(NC(=O)CCCCC)c3)=NO2)C[C@@H]1C(N)=O (some centres not stated) 2.26%, Cc1ccc2[nH]c(=O)c(CC(=O)O)c(-c3ccccc3)c2c1 -0.374%, COc1cc(/C=C/C(=O)Nc2ccc(OC)c(S(=O)(=O)N3CCOCC3)c2)ccc1OCC#N 6.61%, CCOC(=O)c1cc(-c2ccc(F)cc2)n(CC(=O)NCc2ccccn2)c1C -17.7%, N/C(=N\c1nc2ccccc2o1)NC(=O)C(Cc1ccccc1)N1C(=O)c2ccccc2C1=O (configuration not stated) -5.81%, Cc1cc(C(=O)NC2CCCc3c2cnn3-c2cccc(C)c2C)c(C)o1 (configuration not stated) 29.7%, CC(C)(C)Nc1c(-c2cccs2)nc2ccccn12 -10.6%, Cc1noc(C)c1C(=O)N(CC(=O)NC1CCCC1)Cc1ccccc1F -8.54%, O=C(Nc1ccc(Br)cc1F)C1CC(=O)N(C2CCCCC2)C1 (configuration not stated) -3.7%

inhibition, active:
Oc1cccc(/C=N/Nc2ccc(Cl)nn2)c1O 54.9%, CCCOc1ccccc1C1CC(=O)Nc2cc3c(cc21)OCO3 (configuration not stated) 58.3%, COc1ccccc1NC1=NC(c2ccc(Cl)cc2)N=C(N)N1 (configuration not stated) 60.9%, C=C(C)C(=O)O[C@H]1C/C(C)=C\C(=O)/C=C(\C)[C@H](O)[C@@H]2OC(=O)C(=C)[C@@H]21 76.7%, Cn1ccc(=Nc2ccc(NC(=O)c3ccc(N=c4ccn(C)c5ccc([N+](=O)[O-])cc45)cc3)cc2)cc1 51.3%, Cc1cc(C(=O)OCC(=O)NCc2ccco2)c(C)n1-c1ccccc1 54.7%, O=C(NCc1ccc2c(c1)OCO2)c1cc([N+](=O)[O-])ccc1N1CCOCC1 60.2%, O=C(CN1C(=O)c2ccccc2S1(=O)=O)N1CCc2ccccc21 72.7%, O=c1cc(-c2ccccc2)[nH]c2cc(F)ccc12 61.5%, N=c1c2c(-c3ccccc3)c(-c3ccccc3)n(Cc3ccccc3)c2ncn1CCCO 58.6%, CC1(C)CC(N2CCN(C(c3ccccc3)c3ccccc3)CC2)=CC(=[N+]2CCCCC2)C1 83.2%, CCOC(=O)c1ccc(NC(=O)Cn2cnc3cc(C)c(C)cc32)cc1 66.1%
